Test results: ChEMBL document CHEMBL1157539, “Thousands of chemical starting points for antimalarial lead identification” (Nature, 2010)

Tests used:
Assay type in all cases: functional
[1] = system: Plasmodium falciparum; assay: GSK_TCMDC: Inhibition of Plasmodium falciparum 3D7 in whole red blood cells, using parasite LDH activity as an index of growth. Test compounds present at 2uM
[2] = system: Plasmodium falciparum; assay: GSK_TCMDC: Inhibition of Plasmodium falciparum Dd2 in whole red blood cells, using parasite LDH activity as an index of growth. Test compounds present at 2uM
[3] = system: HepG2; assay: GSK_TCMDC: Percent inhibition of human HepG2 cell line. Test compounds present at 10uM.

Row | SMILES | Inhibition [1] [%] | Inhibition [2] [%] | Inhibition [3] [%]
1 | Cc1ccc(-c2nc(NC(=O)Nc3ccc(C(F)(F)F)cc3)sc2C)cc1Cl | 99 | 86 | 29
2 | COc1ccc(CCCN2C(=O)C(c3ccccc3)(c3ccccc3)N=C2N)cc1.O=C(O)C(F)(F)F | 94 | 76 | 21
3 | O=C(O)C(F)(F)F.Oc1ccc(CCNc2nc(NCCCOc3ccccc3-c3ccncc3)nc(N3CCNCC3)n2)cc1 | 96 | 0 | 8
4 | COCCN1CCN(Cc2ccc(-c3ccc(-c4nc5cc(F)ccc5[nH]4)cc3)cc2)CC1.O=C(O)C(F)(F)F | 100 | 99 | 25
5 | CN(C)CCC1CCCc2ccc(NC(=O)Nc3cccc(Cl)c3Cl)cc21.Cl (centres undefined) | 93 | 11 | 44
6 | CCc1ccccc1N1CCN(CCCC(=O)c2ccc(NC(=O)c3cc(Cl)cc(Cl)c3)cc2)CC1 | 99 | 46 | 16
7 | COc1cccc(CN(C(=O)Nc2ccccc2F)[C@H]2C[C@H]3C(=O)Nc4cc(F)ccc4C(=O)N3C2)c1 | 93 | 75 | 0
8 | Cc1nc(N)nc(N)c1OCc1ccc(Cl)c(Cl)c1.Cl | 97 | 5 | 14
9 | O=C(/C=C/c1ccc(Cl)c(Cl)c1)NCCCCCN1CCCN(C(=O)Nc2cccc(C(F)(F)F)c2)CC1 | 96 | 0 | 45
10 | O=C(CC(=O)Nc1cc(Cl)cc(Cl)c1)Nc1cc(Cl)cc(Cl)c1 | 95 | 96 | 0
11 | CCN(CC)C(=O)C1CCCN(C(=O)Nc2cc(C(F)(F)F)cc(C(F)(F)F)c2)C1 (centres undefined) | 86 | 98 | 0
12 | Cl.N=C(Cc1ccc(Cl)cc1)NCCN1CCCCCC1 | 93 | 94 | 0
13 | O=[N+]([O-])c1ccccc1/C=N/Nc1ccnc2ccc(C(F)(F)F)cc12 | 100 | 36 | 6
14 | CCOc1ccc(C(=O)Nc2cc(Br)c3c(c2)CNCC3)cc1Cl.Cl | 92 | 8 | 13
15 | Cc1cc(Nc2ccncc2)n2nc(C)c(-c3ccc(Cl)cc3)c2n1 | 100 | 99 | 0
16 | C=CCOC(=O)N1CCC(CNCc2ccc(-c3cccc(-c4nc5ccccc5[nH]4)c3)cc2)C1.O=C(O)C(F)(F)F (centres undefined) | 100 | 50 | 39
17 | CCc1nn2c(Nc3ccncc3)cc(C)nc2c1-c1ccccc1 | 100 | 98 | 4
18 | O=C(Nc1ccccc1F)NC1CCN(c2ccnc(Nc3ccc(F)cc3)n2)C1 (centres undefined) | 95 | 74 | 0
19 | CC(=O)c1ccc(NC(=O)NNC(=O)c2ccc(CCN3CCC(c4nc(COCC(F)(F)F)c(-c5ccc(F)cc5)o4)CC3)cc2)cc1 | 96 | 27 | 17
20 | COc1cc(CNCCCCCCNCc2cc(OC)c(OC)c3ccccc23)c2ccccc2c1OC.CS(=O)(=O)O | 100 | 100 | 100
21 | O=C(O)C(F)(F)F.OCCN1CCN(Cc2cccc(-c3ccc(-c4nc5cc(C(F)(F)F)ccc5[nH]4)cc3)c2)CC1 | 100 | 85 | 19
22 | CN(C)CC(=O)NCC(NCCCNc1cc(=O)c2ccccc2[nH]1)c1cc(Br)cc(Br)c1 (centres undefined) | 98 | 2 | 6
23 | Cc1cc(-c2ccc(CNC3CCN(C)CC3)cc2)ccc1S(=O)(=O)NCc1ccccc1.O=C(O)C(F)(F)F | 100 | 97 | 52
24 | O=C(c1ccc(Br)o1)N1N=C(c2cccs2)CC1c1ccc(Br)cc1 (centres undefined) | 96 | 45 | 5
25 | O=C(O)c1ccc(OCOCOc2ccc(C(=O)O)c(O)c2)cc1O | 99 | 0 | 0
26 | O=C(Nc1ccc(-c2cccc(-c3nc4ccccc4[nH]3)c2)cc1)Nc1ccc(Cl)c(Cl)c1 | 100 | 80 | 61
27 | Oc1ccccc1CN1CCCC(COC(c2ccc(F)cc2)c2ccc(F)cc2)C1 (centres undefined) | 97 | 98 | 19
28 | CC(C)(C)OC(=O)NCc1ccc(Nc2nnc(-c3ccc(OCC(=O)NC[C@@H]4CC[C@H]5C[C@@H]4C5(C)C)c([N+](=O)[O-])c3)o2)cc1 | 94 | 52 | 29
